The panel holds about 79,000 compounds, 15% with a hit somewhere; the sample as a whole holds those more often. Values without a mark were called inactive. Calls of active or inactive are those of the source. Cut-off read from the data, not from the text of the source: active = growth inhibition above about 70%; inactive = the rest.
Assay: NCI Yeast Anticancer Drug Screen. Data for the rad50 strain (AID 155);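 note: 0% = growth of vehicle-only cultures of the same strain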
Details: S. cerevisiae rad50 strain growth inhibition; at 5.0 µM (retest, dose inferred, filed as 0.5); hits give high values
Summary of the method: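 Vehicle-treated cultures provide the reference for the growth inhibition reported for compound-exposed, repair-deficient yeast.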

| SMILES | growth inhibition |
| --- | --- |
| CCCCC#C[I+]c1ccccc1 | 66% |
| CCOC(=O)C1C(c2cccc(OC)c2O)c2cc3c(cc2OC1(C)N1CCCC1)OCO3 (stereo not drawn) | -3% |
| Nc1ncnc2nn(C3OC(CO)C(O)C3O)nc12 (stereo not drawn) | 15% |
| Nc1nc(-c2ccc3c(c2)Sc2ccccc2O3)cs1 | 18% |
| O=C1C=CC(Nc2cccc([N+](=O)[O-])c2)C1Nc1cccc([N+](=O)[O-])c1 (stereo not drawn) | -21% |
| O=C(CC(=O)c1ccccc1)CC(=O)c1ccccc1 | 31% |
| Fc1ccc(CSC(=S)Nc2ccc(Br)cc2)cc1 | 9% |
| Cc1cc([N+](=O)[O-])c2nnnn2c1 | 5% |
| CN(c1ccc(C(N)=O)cc1)c1c(O)c2ccccc2[nH]c1=O | 1% |
| O=C(/C=C\c1cccc2ccccc12)c1ccccn1 | 7% |
| COc1ccc2c(c1)CCc1c(CO)c(COC(=O)NC(C)C)n(C)c1-2 | 87% (active) |
| O=C1CC(O)CC(=O)C1=C(O)CCCCCCCCCCc1ccccc1 (stereo not drawn) | 25% |
| CC1CCN(CCCOC(=O)c2ccccc2)CC1 | 25% |
| Cc1ccc(S(=O)(=O)OC2COC3C(OS(=O)(=O)c4ccc(C)cc4)COC23)cc1 (stereo not drawn) | -2% |
| Cc1nn(C(=S)S)c(C)c1N=Nc1cccc(F)c1 | 15% |
| O=C1C(=Cc2ccccc2O)N=C(c2ccccc2)N1n1c(-c2ccccc2)nc2ccccc2c1=O | 5% |
| O=C1/C(=C/c2ccccc2)CNC/C1=C\c1ccccc1 | -11% |
| Cc1cc(Br)c(P(=O)(O)O)cc1[N+](=O)[O-] | -3% |
| Oc1cc(Cc2ccccc2)c(Cc2ccccc2)cc1O | -32% |
| O=S1(=O)CCN(c2ccccc2CC(c2c[nH]c3ccccc23)c2c[nH]c3ccccc23)CC1 | 29% |

| SMILES | growth inhibition |
| --- | --- |
| CCCCCC(O)C(C)CO (stereo not drawn) | 1% |
| Cc1cc(=O)c2cc(N=Cc3ccc([N+](=O)[O-])o3)ccc2o1 | -1% |
| CN(C)C(=S)/N=c1\ssc(=S)n1Cc1ccco1 | 22% |
| O=[N+]([O-])c1ccc2nc(Nc3ccccc3)c(Nc3ccccc3)nc2c1 | -18% |
| CC(=O)NC(CCC(=O)O)C(=O)O.[NH-]C1CCCCC1[NH-].[Pt+2] (stereo not drawn) | 96% (active) |
| CC(=O)Oc1c2c(c(C)c3ccccc13)C(=O)c1cccnc1C2=O | 6% |
| C=C1C(=O)OC2C(C)C3C=CC(=O)[C@@]3(C)C(OC(=O)/C(C)=C/C)C1[C@@H]2OC(C)=O (stereo partly drawn) | 3% |
| O=C(O)/C=C/c1ccc2c(c1)CC1(Cc3ccccc3C1)C2 | 27% |
| C(=C\c1ccc(-[n+]2nc(-c3ccccc3)nn2-c2ccccc2)cc1)/c1ccccc1 | 85% (active) |
| O=CC(O)C(O)C(O)C(O)C(=O)NCCCCCCCCCCCCNC(=O)C(O)C(O)C(O)C(O)C=O (stereo not drawn) | 19% |
| CCCCCCCCCCN(CCCCCCCCCC)CC(O)c1cc(-c2ccccc2)nc2ccccc12 (stereo not drawn) | -1% |
| CC1(C)C(=O)C(C(Cl)(Cl)Cl)=C(Cl)C(=O)C1(Cl)Cl | 64% |
| Cc1cccc2c1CC1(C2)Cc2c(C)cccc2C1=O (stereo not drawn) | -3% |
| Oc1c(Cl)cc(C(c2cc(Cl)c(O)c(Cl)c2)C(c2cc(Cl)c(O)c(Cl)c2)c2cc(Cl)c(O)c(Cl)c2)cc1Cl | 99% (active) |
| Cc1ccc(S(=O)(=O)NC(Cc2ccccc2)C(=O)CCl)cc1 (stereo not drawn) | 61% |
| CCOC(=O)/C(C#N)=C/c1coc2cc(C)cc(C)c2c1=O | 6% |
| CN(C)/N=C\C1CC=CCC1 (stereo not drawn) | -148% |
| NCC(=O)N/N=C/c1ccc([N+](=O)[O-])o1 | 10% |
| CCc1cc(CC)c(-c2ccco2)c(COC(=O)NC)c1 | -1% |

Same assay, conditions: S. cerevisiae rad50 strain growth inhibition; at 50.0 µM (retest, dose inferred, filed as 5.0); hits give high values

| SMILES | growth inhibition |
| --- | --- |
| CCCCC#C[I+]c1ccccc1 | 66% |
| CCOC(=O)C1C(c2cccc(OC)c2O)c2cc3c(cc2OC1(C)N1CCCC1)OCO3 (stereo not drawn) | 21% |
| Nc1ncnc2nn(C3OC(CO)C(O)C3O)nc12 (stereo not drawn) | 20% |
| Nc1nc(-c2ccc3c(c2)Sc2ccccc2O3)cs1 | 99% (active) |
| O=C1C=CC(Nc2cccc([N+](=O)[O-])c2)C1Nc1cccc([N+](=O)[O-])c1 (stereo not drawn) | -16% |
| O=C(CC(=O)c1ccccc1)CC(=O)c1ccccc1 | 81% (active) |
| Fc1ccc(CSC(=S)Nc2ccc(Br)cc2)cc1 | 99% (active) |
| Cc1cc([N+](=O)[O-])c2nnnn2c1 | 59% |
| CN(c1ccc(C(N)=O)cc1)c1c(O)c2ccccc2[nH]c1=O | 58% |
| O=C(/C=C\c1cccc2ccccc12)c1ccccn1 | 97% (active) |
| COc1ccc2c(c1)CCc1c(CO)c(COC(=O)NC(C)C)n(C)c1-2 | 90% (active) |
| O=C1CC(O)CC(=O)C1=C(O)CCCCCCCCCCc1ccccc1 (stereo not drawn) | 41% |
| CC1CCN(CCCOC(=O)c2ccccc2)CC1 | 40% |
| Cc1ccc(S(=O)(=O)OC2COC3C(OS(=O)(=O)c4ccc(C)cc4)COC23)cc1 (stereo not drawn) | -13% |
| Cc1nn(C(=S)S)c(C)c1N=Nc1cccc(F)c1 | 29% |
| O=C1C(=Cc2ccccc2O)N=C(c2ccccc2)N1n1c(-c2ccccc2)nc2ccccc2c1=O | 31% |
| O=C1/C(=C/c2ccccc2)CNC/C1=C\c1ccccc1 | 98% (active) |
| Cc1cc(Br)c(P(=O)(O)O)cc1[N+](=O)[O-] | -10% |
| Oc1cc(Cc2ccccc2)c(Cc2ccccc2)cc1O | 96% (active) |
| O=S1(=O)CCN(c2ccccc2CC(c2c[nH]c3ccccc23)c2c[nH]c3ccccc23)CC1 | 90% (active) |

| SMILES | growth inhibition |
| --- | --- |
| CCCCCC(O)C(C)CO (stereo not drawn) | -3% |
| Cc1cc(=O)c2cc(N=Cc3ccc([N+](=O)[O-])o3)ccc2o1 | 72% (active) |
| CN(C)C(=S)/N=c1\ssc(=S)n1Cc1ccco1 | -7% |
| O=[N+]([O-])c1ccc2nc(Nc3ccccc3)c(Nc3ccccc3)nc2c1 | 91% (active) |
| CC(=O)NC(CCC(=O)O)C(=O)O.[NH-]C1CCCCC1[NH-].[Pt+2] (stereo not drawn) | 99% (active) |
| CC(=O)Oc1c2c(c(C)c3ccccc13)C(=O)c1cccnc1C2=O | 4% |
| C=C1C(=O)OC2C(C)C3C=CC(=O)[C@@]3(C)C(OC(=O)/C(C)=C/C)C1[C@@H]2OC(C)=O (stereo partly drawn) | 91% (active) |
| O=C(O)/C=C/c1ccc2c(c1)CC1(Cc3ccccc3C1)C2 | 82% (active) |
| C(=C\c1ccc(-[n+]2nc(-c3ccccc3)nn2-c2ccccc2)cc1)/c1ccccc1 | 98% (active) |
| O=CC(O)C(O)C(O)C(O)C(=O)NCCCCCCCCCCCCNC(=O)C(O)C(O)C(O)C(O)C=O (stereo not drawn) | 22% |
| CCCCCCCCCCN(CCCCCCCCCC)CC(O)c1cc(-c2ccccc2)nc2ccccc12 (stereo not drawn) | 74% (active) |
| CC1(C)C(=O)C(C(Cl)(Cl)Cl)=C(Cl)C(=O)C1(Cl)Cl | 97% (active) |
| Cc1cccc2c1CC1(C2)Cc2c(C)cccc2C1=O (stereo not drawn) | 87% (active) |
| Oc1c(Cl)cc(C(c2cc(Cl)c(O)c(Cl)c2)C(c2cc(Cl)c(O)c(Cl)c2)c2cc(Cl)c(O)c(Cl)c2)cc1Cl | 98% (active) |
| Cc1ccc(S(=O)(=O)NC(Cc2ccccc2)C(=O)CCl)cc1 (stereo not drawn) | 99% (active) |
| CCOC(=O)/C(C#N)=C/c1coc2cc(C)cc(C)c2c1=O | 100% (active) |
| CN(C)/N=C\C1CC=CCC1 (stereo not drawn) | -148% |
| NCC(=O)N/N=C/c1ccc([N+](=O)[O-])o1 | 24% |
| CCc1cc(CC)c(-c2ccco2)c(COC(=O)NC)c1 | 68% |

Reference: PubChem BioAssay (NCI)
